Experimental data as given in the supplement of paper PMC10849652.
Of roughly 7,900 targets only a part is listed; those with a hit were picked by preference. About 0.6% of all pairs of compound and target were hits.

compound: c1cn2cc(-c3ccc4cn[nH]c4c3)nc(Nc3ccc(N4CCOCC4)cc3)c2n1 [entospletinib]; test: log2 fold change, soluble protein after heating vs DMSO (PISA); higher = thermal stabilisation; K562 cells, 10 uM, 30 min; active = over 0.2 and 3.5 SD of the protein, either way, in both replicates (recomputed)
Method in brief: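 Soluble protein was quantified by TMTpro 16plex LC-MS/MS after channel sums were equalised. It was obtained as the supernatant after 21,000xg for 90 min from pooled aliquots of K562 cells (2×10^6 cells/mL, 10 μM compound, 30 min) heated for 3 min across 48°C-58°C and extracted in PBS with 0.5% NP-40 at 4°C. Thermal stability values are relative to control samples and come from duplicates. They are given as log2 fold changes.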

Sequence of UniProt O14950 (O14950 whole entry, looked up): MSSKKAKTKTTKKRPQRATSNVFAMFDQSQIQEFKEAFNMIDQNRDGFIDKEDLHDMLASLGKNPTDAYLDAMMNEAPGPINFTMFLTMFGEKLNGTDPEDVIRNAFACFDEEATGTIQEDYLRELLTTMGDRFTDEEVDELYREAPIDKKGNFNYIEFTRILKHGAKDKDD
Sequence of UniProt Q9UBD5 (Q9UBD5 whole entry, looked up): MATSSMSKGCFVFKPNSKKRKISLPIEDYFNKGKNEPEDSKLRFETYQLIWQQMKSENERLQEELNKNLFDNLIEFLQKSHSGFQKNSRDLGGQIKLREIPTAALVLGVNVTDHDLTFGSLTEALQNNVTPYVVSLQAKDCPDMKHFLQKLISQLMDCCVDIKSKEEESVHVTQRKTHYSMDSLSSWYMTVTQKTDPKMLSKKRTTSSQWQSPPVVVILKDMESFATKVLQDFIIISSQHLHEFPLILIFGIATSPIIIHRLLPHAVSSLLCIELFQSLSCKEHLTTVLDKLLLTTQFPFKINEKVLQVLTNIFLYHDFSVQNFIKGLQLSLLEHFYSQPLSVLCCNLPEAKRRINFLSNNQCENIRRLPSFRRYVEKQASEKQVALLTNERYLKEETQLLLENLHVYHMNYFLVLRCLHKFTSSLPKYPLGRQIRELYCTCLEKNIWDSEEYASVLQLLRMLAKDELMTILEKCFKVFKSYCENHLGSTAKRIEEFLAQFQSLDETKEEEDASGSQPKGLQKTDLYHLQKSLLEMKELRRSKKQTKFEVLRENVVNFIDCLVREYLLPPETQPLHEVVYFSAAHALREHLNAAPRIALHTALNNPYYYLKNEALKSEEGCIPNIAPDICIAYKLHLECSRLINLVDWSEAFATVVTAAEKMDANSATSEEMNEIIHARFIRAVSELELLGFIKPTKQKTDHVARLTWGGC
Sequence of UniProt P15559 (P15559 whole entry, looked up): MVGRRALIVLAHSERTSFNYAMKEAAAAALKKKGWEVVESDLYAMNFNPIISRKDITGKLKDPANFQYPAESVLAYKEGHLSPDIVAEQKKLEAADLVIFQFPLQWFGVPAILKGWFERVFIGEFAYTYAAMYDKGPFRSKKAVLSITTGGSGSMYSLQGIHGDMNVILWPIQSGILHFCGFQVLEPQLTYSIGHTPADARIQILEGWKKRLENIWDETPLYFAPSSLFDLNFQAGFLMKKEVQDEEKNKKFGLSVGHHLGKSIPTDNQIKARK
Sequence of UniProt O60551 (O60551 whole entry, looked up): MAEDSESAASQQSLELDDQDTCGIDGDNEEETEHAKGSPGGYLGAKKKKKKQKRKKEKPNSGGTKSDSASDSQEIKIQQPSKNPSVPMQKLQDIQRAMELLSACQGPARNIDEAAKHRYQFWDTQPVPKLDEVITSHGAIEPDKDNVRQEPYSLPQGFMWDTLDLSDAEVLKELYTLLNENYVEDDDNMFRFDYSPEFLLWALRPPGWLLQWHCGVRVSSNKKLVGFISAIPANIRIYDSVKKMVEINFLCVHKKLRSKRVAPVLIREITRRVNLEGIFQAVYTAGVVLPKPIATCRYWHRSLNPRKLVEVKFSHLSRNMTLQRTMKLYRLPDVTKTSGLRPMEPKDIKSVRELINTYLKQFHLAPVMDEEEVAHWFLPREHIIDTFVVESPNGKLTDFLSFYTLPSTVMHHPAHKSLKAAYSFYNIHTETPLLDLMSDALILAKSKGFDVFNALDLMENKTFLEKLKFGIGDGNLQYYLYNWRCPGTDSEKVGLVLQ
Sequence of UniProt Q330K2 (Q330K2 whole entry, looked up): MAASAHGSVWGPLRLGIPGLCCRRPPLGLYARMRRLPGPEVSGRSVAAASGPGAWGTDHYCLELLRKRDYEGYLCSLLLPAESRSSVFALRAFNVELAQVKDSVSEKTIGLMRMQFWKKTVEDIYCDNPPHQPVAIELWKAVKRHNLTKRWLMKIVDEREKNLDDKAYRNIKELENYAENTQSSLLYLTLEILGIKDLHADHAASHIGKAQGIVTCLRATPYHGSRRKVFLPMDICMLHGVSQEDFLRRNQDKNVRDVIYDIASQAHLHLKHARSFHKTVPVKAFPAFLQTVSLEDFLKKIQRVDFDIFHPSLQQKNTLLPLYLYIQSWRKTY
Sequence of UniProt P25208 (P25208 whole entry, looked up): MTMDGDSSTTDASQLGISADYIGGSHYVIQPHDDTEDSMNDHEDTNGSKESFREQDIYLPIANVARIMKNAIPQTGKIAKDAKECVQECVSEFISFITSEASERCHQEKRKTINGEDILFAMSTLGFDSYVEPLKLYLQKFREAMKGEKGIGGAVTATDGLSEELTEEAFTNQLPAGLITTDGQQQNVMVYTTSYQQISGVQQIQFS
Sequence of UniProt P30419 (P30419 whole entry, looked up): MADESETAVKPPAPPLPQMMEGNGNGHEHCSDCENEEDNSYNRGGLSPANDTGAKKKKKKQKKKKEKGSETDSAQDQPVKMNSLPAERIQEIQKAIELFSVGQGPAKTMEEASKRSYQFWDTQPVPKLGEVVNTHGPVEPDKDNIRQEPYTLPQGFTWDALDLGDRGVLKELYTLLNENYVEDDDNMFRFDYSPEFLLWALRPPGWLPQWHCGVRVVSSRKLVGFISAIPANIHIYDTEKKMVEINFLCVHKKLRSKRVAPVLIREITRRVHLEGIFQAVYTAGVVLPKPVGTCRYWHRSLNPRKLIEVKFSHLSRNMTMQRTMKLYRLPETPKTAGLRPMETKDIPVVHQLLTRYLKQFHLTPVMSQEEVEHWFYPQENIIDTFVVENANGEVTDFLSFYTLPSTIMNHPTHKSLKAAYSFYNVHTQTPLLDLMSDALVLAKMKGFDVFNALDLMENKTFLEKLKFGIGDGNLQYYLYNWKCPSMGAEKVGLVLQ
Sequence of UniProt Q8WZ82 (Q8WZ82 whole entry, looked up): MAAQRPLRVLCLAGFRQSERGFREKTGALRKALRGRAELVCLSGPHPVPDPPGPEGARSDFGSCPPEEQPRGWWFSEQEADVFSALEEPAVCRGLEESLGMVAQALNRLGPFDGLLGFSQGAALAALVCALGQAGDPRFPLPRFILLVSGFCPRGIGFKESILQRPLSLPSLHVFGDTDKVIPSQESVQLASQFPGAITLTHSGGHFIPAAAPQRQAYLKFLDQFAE
Sequence of UniProt O75030 (O75030 whole entry, looked up): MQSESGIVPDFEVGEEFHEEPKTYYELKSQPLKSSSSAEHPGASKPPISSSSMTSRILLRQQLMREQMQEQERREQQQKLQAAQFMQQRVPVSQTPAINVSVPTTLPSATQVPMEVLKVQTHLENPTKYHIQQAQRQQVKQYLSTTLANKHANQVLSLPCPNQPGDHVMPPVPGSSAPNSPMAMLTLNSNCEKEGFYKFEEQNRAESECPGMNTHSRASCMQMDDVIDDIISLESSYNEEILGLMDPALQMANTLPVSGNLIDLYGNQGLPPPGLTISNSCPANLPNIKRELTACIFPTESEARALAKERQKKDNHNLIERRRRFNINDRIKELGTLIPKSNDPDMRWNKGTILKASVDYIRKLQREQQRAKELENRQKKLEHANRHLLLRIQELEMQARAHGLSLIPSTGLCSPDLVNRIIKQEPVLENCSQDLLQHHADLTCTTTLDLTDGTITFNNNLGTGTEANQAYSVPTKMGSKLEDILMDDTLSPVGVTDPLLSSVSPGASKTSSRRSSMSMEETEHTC
Sequence of UniProt P52701 (P52701 whole entry, looked up): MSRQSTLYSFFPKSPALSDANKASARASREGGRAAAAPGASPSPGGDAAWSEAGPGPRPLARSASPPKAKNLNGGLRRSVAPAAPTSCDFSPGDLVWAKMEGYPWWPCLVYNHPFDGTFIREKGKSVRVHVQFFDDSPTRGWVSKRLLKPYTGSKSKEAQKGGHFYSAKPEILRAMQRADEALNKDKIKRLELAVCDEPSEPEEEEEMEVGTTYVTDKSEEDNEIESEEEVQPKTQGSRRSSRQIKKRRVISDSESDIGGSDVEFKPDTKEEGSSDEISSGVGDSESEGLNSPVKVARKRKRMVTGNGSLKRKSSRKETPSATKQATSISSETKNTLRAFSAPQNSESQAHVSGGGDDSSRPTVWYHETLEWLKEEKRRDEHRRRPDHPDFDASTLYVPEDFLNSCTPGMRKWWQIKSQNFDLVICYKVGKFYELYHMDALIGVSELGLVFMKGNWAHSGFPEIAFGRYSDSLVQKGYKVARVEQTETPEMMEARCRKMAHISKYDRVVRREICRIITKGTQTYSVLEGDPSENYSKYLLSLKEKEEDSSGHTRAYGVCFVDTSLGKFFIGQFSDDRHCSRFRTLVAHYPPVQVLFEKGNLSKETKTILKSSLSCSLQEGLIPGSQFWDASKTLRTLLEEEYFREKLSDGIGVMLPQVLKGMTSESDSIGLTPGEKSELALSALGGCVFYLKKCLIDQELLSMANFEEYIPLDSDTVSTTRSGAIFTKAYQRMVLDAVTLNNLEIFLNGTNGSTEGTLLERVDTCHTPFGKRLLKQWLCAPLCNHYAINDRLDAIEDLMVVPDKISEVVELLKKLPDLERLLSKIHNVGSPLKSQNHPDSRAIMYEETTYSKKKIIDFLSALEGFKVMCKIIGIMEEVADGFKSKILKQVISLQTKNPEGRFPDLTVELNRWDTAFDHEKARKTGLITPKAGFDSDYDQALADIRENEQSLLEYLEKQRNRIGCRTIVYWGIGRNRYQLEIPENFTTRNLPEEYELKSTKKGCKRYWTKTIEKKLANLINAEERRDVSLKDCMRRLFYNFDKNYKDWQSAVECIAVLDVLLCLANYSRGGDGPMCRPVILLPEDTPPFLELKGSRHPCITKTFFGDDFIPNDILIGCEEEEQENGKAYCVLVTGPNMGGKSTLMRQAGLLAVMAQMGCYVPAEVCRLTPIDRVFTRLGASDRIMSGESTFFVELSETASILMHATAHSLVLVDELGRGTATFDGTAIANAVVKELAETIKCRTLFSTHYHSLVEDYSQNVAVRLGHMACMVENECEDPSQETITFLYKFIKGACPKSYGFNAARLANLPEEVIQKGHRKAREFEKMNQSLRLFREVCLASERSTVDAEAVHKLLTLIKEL

log2 fold change, inactive:
NT5DC1 (UniProt Q5TFE4) 0.039
MYL12B (UniProt O14950) -0.03
NMT1 (UniProt P30419) 0.04
NBN (UniProt O60934) 0.009
NOSIP (UniProt Q9Y314) -0.146
PAK1 isoform 2 (UniProt Q13153) -0.02
NDUFS8 (UniProt O00217) -0.012
MRPS15 (UniProt P82914) 0.044
NMT2 (UniProt O60551) 0.023
OVCA2 (UniProt Q8WZ82) -0.031
NFYB (UniProt P25208) 0.04
NDUFS4 (UniProt O43181) 0.069
NANS (UniProt Q9NR45) 0.025
NDUFAF6 (UniProt Q330K2) -0.121
MRPL47 (UniProt Q9HD33) -0.116
MTHFD1 (UniProt P11586) 0.055
NA, A0A096LPI6 0.027
MIS12 (UniProt Q9H081) -0.003
NQO1 (UniProt P15559) -0.101
MITF (UniProt O75030) -0.085
NMNAT1 (UniProt Q9HAN9) 0.084
OGFOD1 (UniProt Q8N543) 0.018
ORC3 (UniProt Q9UBD5) -0.144
MRPS17 (UniProt Q9Y2R5) 0.118
NOB1 (UniProt Q9ULX3) -0.013
MRPS31 (UniProt Q92665) 0.065
NCKAP1 isoform 2 (UniProt Q9Y2A7) -0.041
NUMA1 (UniProt Q14980) 0.049
MSH6 (UniProt P52701) -0.053
NSMCE4A (UniProt Q9NXX6) -0.048
MMADHC (UniProt Q9H3L0) 0.158
MRPS12 (UniProt O15235) 0.15
NEU1 (UniProt Q99519) -0.025
NELFA (UniProt Q9H3P2) -0.005
MLX (UniProt Q9UH92) -0.17
